Experimental data from PubChem BioAssay (NCATS).
Results filed as inconclusive are left out. Active and inactive are the calls of the source. Calls follow the shape of the dose curve; as a rule, active = well fitted inhibition curve with a large enough effect; inconclusive = small, poorly fitted or top-dose-only effect; inactive = flat fitted curve, though single readings scatter. *1 amine or outer side, *2 acyl side, *3 side chain or, on linkers, in order; H or OH if unused. Where a SMILES comes first, the peptide text is derived from it. Bridges are numbered along the chain shown (N, C = ends). [ ]: non-standard residue; d: D form. The star is where a group is joined. X11 = NC1=N[C@@H](O)C[C@H]([C@H](N[*:1])C(=O)[*:2])N1; ΔAla(Z-3-ureido) = NC(=O)N/C=C(\N)C(=O)O; β3hOrn = NCCC[C@H](N)CC(=O)*; Dap = NC[C@H](N)C(=O)O

Target: Phospholipid hydroperoxide glutathione peroxidase GPX4 (Homo sapiens) (UniProt P36969)
Sequence (P36969 whole entry, looked up): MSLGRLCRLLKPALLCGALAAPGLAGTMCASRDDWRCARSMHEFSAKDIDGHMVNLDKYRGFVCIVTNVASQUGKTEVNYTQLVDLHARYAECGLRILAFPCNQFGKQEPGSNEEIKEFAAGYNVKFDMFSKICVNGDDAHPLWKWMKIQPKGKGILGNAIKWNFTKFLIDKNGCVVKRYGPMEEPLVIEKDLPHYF
Experiment: Primary qHTS Assay for Inhibitors of Recombinant Selenoprotein Glutathione Peroxidase 4 (GPX4) (AID 1845192); also: nearly all actives have a fitted effect of over 65% in size
Conditions: recombinant GPX4, GR-coupled NADPH fluorescence, 15 min; series mostly up to 50 µM; activity change, negative = inhibition: at the top concentration
Excerpt: Assay Provider: Elias S.J. Arner MD PhD.
Department of Medical Biochemistry and Biophysics
Karolinska Institutet, Solna, Stockholm, Sweden
Selenoprotein glutathione peroxidases (GPX), like the ubiquitously expressed GPX1 and the ferroptosis modulator GPX4, enact their antioxidant activities by reducing hydroperoxides using glutathione. […] GPX1 and GPX4 inhibitors have thus shown promise as anti-cancer agents. Existing inhibitors are often promiscuous, or modulate GPX activity only indirectly, so novel direct inhibitors identified through screening against GPX1 and GPX4 could be valuable. Here, we developed optimized glutathione reductase (GR)-coupled GPX assays for the biochemical high-throughput screen (HTS) of almost 12,000 compounds with known mechanisms of action. Initial hits were triaged using a GR counter-screen, assessed for isoform specificity using a separate GPX2 assay, and were assessed for general selenocysteine-targeting activity using a thioredoxin reductase (TXNRD1) assay. With this suite of assays, we identified novel GPX1/GPX2- and GPX4-specific inhibitors and can here present a validated pipeline for future discovery research for selenoprotein-targeting agents.
SEQUENCE No. (e.g., 1, 2, 3, etc.); […] (e.g., Cells, Incubation, Reagent, etc.); VALUE; DESCRIPTION.
1; Reagent 1; 3 uL; 333.33 nM GPx4 enzyme or no enzyme control in 1536-well, black, solid Greiner assay plate.
2; Compound; 25 nL; Kalypsis pin tool (Wako USA) equipped with a 1536-well pin head.
3; Incubation; 30 min; room temperature.
4; Reagent 2; 1 uL; 500 nM GR, 5 mM GSH, 2.5 mM NADPH solution
5; Reagent 3; 1 uL; 2.5 mM CHP in 50% EtOH.
6; Detection; Fluorescence; ViewLux microplate reader, excitation 340 nm and emission 450 nm.
7; Incubation; 15 min; room temperature.
8; Detection; Fluorescence; ViewLux microplate reader, excitation 340 nm and emission 450 nm.
NOTES (numbers refer to Sequence numbers above)
1. 3 µL of 333.33 nM GPX4 and 0.016% BSA in assay buffer (50 mM Tris-HCl, 2 mM EDTA (pH 7.5), 150 mM NaCl) was added to columns 3-48 of 1536-well plates using a BioRAPTR Flying Reagent Dispenser (Let's Go Robotics (LGR), Carlsbad, CA). A no-enzyme control (0.01% BSA in TES assay buffer) was added to columns 1-2.
2. 25 nL, library and DMSO controls were added to each well with a pin tool (Kalypsys).
3. The assay plates were incubated for 30 minutes at room temperature.
4. 1 µL of master mix (500 nM glutathione reductase (GR), 5 mM reduced glutathione (GSH), 2.5 mM NADPH in assay buffer) was added.
5. 1 µL of cumene hydroperoxide (CHP) ([2.5 mM] in 50% EtOH) was then added within 5 minutes to initiate the reaction. Final concentrations were: 200 nM GPX4, 1 mM GSH, 0.5 mM CHP, 0.5 mM NADPH, 100 nM GR, 0.01% BSA.
6. Initial fluorescence readout (t=0) at 340/450 nm was measured using a ViewLux multimodal detector (PerkinElmer, Waltham, MA).
8. Endpoint fluorescence readout (t=15) at 340/450 nm was measured 15 min after room temperature incubation.
Potency is read from the fitted curve at half-maximal effect.

| Compound | activity change, negative = inhibition | outcome | Potency |
| --- | --- | --- | --- |
| C[C@@H]1O[C@@H](O[C@@H]2/C=C/C=C/C=C\C=C\C[C@H](C)OC(=O)/C=C/[C@H]3O[C@@H]3C[C@H](O)C[C@]3(O)C[C@@H](O)[C@@H](C(=O)O)[C@H](C2)O3)[C@H](O)[C@H](N)[C@@H]1O | -18.7% [at 9.73 µM] (inactive) | – | – |
| CNc1ncc(-c2ccc3c(=O)c(C(=O)O)cn(C4CC4)c3c2C)cc1C | – | inactive [at 15.3 µM] | – |
| NCCC[C@H](N)CC(=O)N[C@H]1CNC(=O)[C@H]([C@H]2C[C@H](O)N=C(N)N2)NC(=O)/C(=C/NC(N)=O)NC(=O)[C@H](CO)NC(=O)[C@H](CO)NC1=O (β3hOrn-[Dap]SS[ΔAla(Z-3-ureido)][X11]; lactam 1-C) | – | inactive | – |
| C[N+](C)(C)CCOP(=O)([O-])OP(=O)(O)OC[C@H]1OC(n2ccc(N)nc2=O)[C@H](O)[C@@H]1O (stereo not given in full) | 0.205% [at 0.409 µM] (inactive) | – | – |
| CC(=O)O[C@]1(C(C)=O)CC[C@H]2[C@@H]3C=C(C)C4=CC(=O)CC[C@@H]4[C@H]3CC[C@@]21C | -19.3% (inactive) | – | – |
| NS(=O)(=O)c1ccc(-n2nc(C(F)(F)F)cc2-c2ccc(F)cc2)cc1 | 3.52% (inactive) | – | – |
| CN1C2CC[C@@H]1CC(OC(=O)[C@H](CO)c1ccccc1)C2 (stereo not given in full) | – | inactive | – |
| O=C(O[C@H]1C[N+]2(CCCOc3ccccc3)CCC1CC2)C(O)(c1cccs1)c1cccs1 | – | inactive | – |
| CC(C)CCC[C@@H](C)[C@H]1CC[C@H]2[C@@H]3CC=C4C[C@@H](O)CC[C@]4(C)[C@@H]3CC[C@]12C | 3.53% [at 27.8 µM] (inactive) | – | – |
| CC(C)c1nc(CN(C)C(=O)N[C@@H](CCN2CCOCC2)C(=O)N[C@H](CC[C@H](Cc2ccccc2)NC(=O)OCc2cncs2)Cc2ccccc2)cs1 | -21.9% (inactive) | – | – |
| COc1ccc2c(O[C@H]3CC4C(=O)N(C)CCCC/C=C\[C@@H]5C[C@@]5(C(=O)NS(=O)(=O)C5CC5)NC(=O)[C@@H]4C3)cc(-c3nc(C(C)C)cs3)nc2c1C (stereo not given in full) | – | – | 2 µM (active) |
| CCN1/C(=C/C=C/C=C/c2sc3ccccc3[n+]2CC)Sc2ccccc21 | – | – | 7.94 µM (active) |
| CCC1OC(=O)[C@H](C)C(=O)[C@H](C)[C@@H](OC2O[C@H](C)C[C@H](N(C)C)[C@H]2O)[C@](C)(OC)C[C@@H](C)C(=O)[C@@H](C)[C@@H]2N(CCCCn3cnc(-c4cccnc4)c3)C(=O)O[C@]12C (stereo not given in full) | – | inactive | – |
| CC1(C)C[C@H]1C(=O)N/C(=C\CCCCSC[C@@H](N)C(=O)O)C(=O)O | -8.57% (inactive) | – | – |
| CCC(=C(CC)c1ccc(OP(=O)(O)O)cc1)c1ccc(OP(=O)(O)O)cc1 | 1.61% [at 0.409 µM] (inactive) | – | – |
| CCC(=O)NC[C@@H]1C[C@H]1c1cccc2c1CCO2 | -9.26% (inactive) | – | – |
| Cn1c(=O)cc(N2CCC[C@@H](N)C2)n(Cc2cc(F)ccc2C#N)c1=O | -15.8% (inactive) | – | – |
| CO[C@H]1C[C@H](O[C@@H]2[C@H](C)O[C@H](O[C@@H]3/C(C)=C/C[C@@H]4C[C@@H](C[C@]5(C=C[C@H](C)[C@@H](C6CCCCC6)O5)O4)OC(=O)[C@@H]4C=C(C)C(O)[C@H]5OC/C(=C\C=C\[C@@H]3C)[C@]54O)C[C@@H]2OC)O[C@@H](C)[C@@H]1O (stereo not given in full) | -20.9% (inactive) | – | – |
| C#C[C@]1(O)CC[C@H]2[C@@H]3CCC4=CC(=O)CCC4[C@H]3CC[C@@]21CC (stereo not given in full) | – | inactive | – |
| CONC(=O)c1ccccc1Nc1cc(Nc2cc(C)nn2C(C)C)ncc1Cl | – | inactive | – |

| Compound | activity change, negative = inhibition | outcome | Potency |
| --- | --- | --- | --- |
| O=P(O)(O)OC1C(OP(=O)(O)O)C(OP(=O)(O)O)C(OP(=O)(O)O)C(OP(=O)(O)O)C1OP(=O)(O)O (stereo not given) | – | inactive | – |
| C[C@@H]1NC(=O)[C@@H]2CCCN2C(=O)[C@H](CC(N)=O)NC(=O)[C@@H]2CSSC[C@H](N)C(=O)N[C@H]3CSSC[C@H](NC1=O)C(=O)N[C@@H]([C@@H](C)O)C(=O)NCC(=O)N[C@H](C(=O)N[C@@H](Cc1ccc(O)cc1)C(=O)O)CSSC[C@H](NC(=O)[C@H](Cc1ccc(O)cc1)NC(=O)[C@H](CCC(=O)O)NC3=O)C(=O)N2 (H-CCEYCCNPACTGCY-OH; disulfide 1-6, 2-10, 5-13) | -21.2% [at 27.8 µM] (inactive) | – | – |
| CCCCC(CC)COc1ccc(-c2nc(-c3ccc(OC)cc3)nc(-c3ccc(OCC(CC)CCCC)cc3O)n2)c(O)c1 (stereo not given) | -23.8% [at 4.52 µM] (inactive) | – | – |
| CC[C@H]1OC(=O)C[C@@H](O)[C@H](C)[C@@H](OC2OC(C)C(O)C(N(C)C)C2O)[C@@H](CCN2CCCCC2)C[C@@H](C)C(=O)/C=C/C(C)=C/[C@@H]1CN1CCCCC1 (stereo not given in full) | 3.6% (inactive) | – | – |
| COC(=O)N[C@H](C(=O)N1CCC[C@H]1c1ncc(-c2ccc3c(c2)O[C@@H](c2ccccc2)n2c-3cc3cc(-c4cnc([C@@H]5CCCN5C(=O)[C@@H](NC(=O)OC)C(C)C)[nH]4)ccc32)[nH]1)C(C)C | – | – | 6.31 µM (active) |
| CCCCCCCCCCCCCCCC(=O)OC1C(SC)OC(C(NC(=O)C2CC(CCC)CN2C)C(C)Cl)C(O)C1O (stereo not given) | – | inactive | – |
| C[C@H]1[C@H](OC(=O)CCC(=O)O)O[C@@H]2O[C@@]3(C)CC[C@H]4[C@H](C)CC[C@@H]1[C@@]24OO3 | -21.7% (inactive) | – | – |
| CCCCCCO[C@@H](C)c1cccc(-c2csc(NC(=O)c3cc(Cl)c(/C=C(\C)C(=O)O)c(Cl)c3)n2)c1OC | – | – | 2.51 µM (active) |
| CO[C@H]1C[C@@H]2CC[C@@H](C)[C@@](O)(O2)C(=O)C(=O)N2CCCC[C@H]2C(=O)O[C@H]([C@H](C)C[C@@H]2CC[C@@H](OCCO)[C@H](OC)C2)CC(=O)[C@H](C)/C=C(/C)[C@@H](O)[C@@H](OC)C(=O)[C@H](C)C[C@H](C)\C=C/C=C\C=C/1C | – | – | 3.98 µM (active) |
| O=C1[C@@H]2[C@H]3CC[C@H](C3)[C@@H]2C(=O)N1C[C@@H]1CCCC[C@H]1CN1CCN(c2nsc3ccccc23)CC1 | -14.1% (inactive) | – | – |
| OC[C@H]1O[C@H](O[C@H]2[C@H](O)[C@@H](O)[C@H](O)O[C@@H]2CO)[C@H](O)[C@@H](O)[C@@H]1O | -10.5% (inactive) | – | – |
| CCC(=O)OCC(=O)[C@]1(OC(=O)CC)[C@H](C)C[C@H]2[C@H]3[C@H]([C@@H](O)C[C@@]21C)[C@@]1(C)C=CC(=O)C=C1C[C@H]3Cl | -18.8% (inactive) | – | – |
| CO[C@H]1/C=C\O[C@@]2(C)Oc3c(C)c(O)c4c(O)c(c(/C=N/N5CCN(C6CCCC6)CC5)c(O)c4c3C2=O)NC(=O)/C(C)=C\C=C/[C@H](C)[C@H](O)[C@@H](C)[C@@H](O)[C@@H](C)[C@H](OC(C)=O)[C@@H]1C | – | – | 10 µM (active) |
| COc1cc(N)cn[n+]1-c1ccccc1 | -19.6% (inactive) | – | – |
| O=C1CCC(C(=O)O)N1 (stereo not given) | – | inactive | – |
| CCCCCCCCCCCCCCCC(=O)OCC=C(C)C=CC=C(C)C=CC1=C(C)CCCC1(C)C | – | inactive | – |
| N#Cc1c(N2C[C@@H]3NCCO[C@H]3C2)c(F)cc2c(=O)c(C(=O)O)cn(C3CC3)c12 | -13.9% (inactive) | – | – |
| CCNC(=O)CCC/C=C\C[C@@H]1[C@@H](/C=C/[C@@H](O)CCc2ccccc2)[C@H](O)C[C@@H]1O | – | inactive | – |
| CC1CCCC(C)N1C(=S)Nc1cccc(C(F)(F)F)c1 (stereo not given) | – | – | 11.2 µM (active) |
| CCC(=O)Oc1ccc2c(c1)CC[C@@H]1[C@H]2CC[C@]2(C)[C@@H](OC(=O)CC)CC[C@@H]12 | -3.62% (inactive) | – | – |
